Measured values as given in the supplement of paper PMC6555819.

Columns and labels:
Test in all cases: PBM binding z-score (relative to random genomic background probes); higher = stronger binding; sequences stand for … in GC…GCGATTGACAGCGTAGAATGAAGG
[1] = system: FXR:RXRa (NR concentration 270 nM, RXRa partner concentration 90 nM)
Summary of the method: (§1)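 Binding z-scores were set against random background probes. The data came from custom Agilent 4×180K protein-binding microarrays carrying double-stranded probes with 34-nt variable regions, incubated 1 h with ligand-free nuclear receptor dimers. Partner-specific antibodies detected binding, and scanned fluorescence was regression-normalized.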

[2] = system: LXRa:RXRa (NR concentration 270 nM, RXRa partner concentration 90 nM)
Summary of the method: as §1

[3] = system: LXRa homodimer (NR concentration 270 nM)
Summary of the method: as §1

[4] = system: LXRb:RXRa (NR concentration 270 nM, RXRa partner concentration 90 nM)
Summary of the method: as §1

[5] = system: LXRb homodimer (NR concentration 270 nM)
Summary of the method: as §1

[6] = system: PPARa:RXRa (NR concentration 270 nM, RXRa partner concentration 90 nM)
Summary of the method: as §1

[7] = system: PPARg:RXRa (NR concentration 180 nM, RXRa partner concentration 90 nM)
Summary of the method: as §1

[8] = system: PPARg:RXRa 270nM:90nM, anti-RXR (NR concentration 270 nM, RXRa partner concentration 90 nM)
Summary of the method: as §1

[9] = system: PPARg:RXRa 30nM:10nM, anti-RXR (NR concentration 30 nM, RXRa partner concentration 10 nM)
Summary of the method: as §1

[10] = system: PPARg:RXRa 90nM:30nM, anti-RXR (NR concentration 90 nM, RXRa partner concentration 30 nM)
Summary of the method: as §1

[11] = system: PPARg:RXRa DBDmut IVT, anti-RXR (DBD mutation: RXRa K156A/R161A, NR concentration 270 nM, RXRa partner concentration 90 nM)
Summary of the method: as §1

[12] = system: PPARg:RXRa IVT, anti-PPARg (NR concentration 270 nM, RXRa partner concentration 90 nM)
Summary of the method: as §1

[13] = system: PPARg DBDmut:RXRa IVT, anti-PPARg (DBD mutation: PPARg1 K132A/R137A, NR concentration 270 nM, RXRa partner concentration 90 nM)
Summary of the method: as §1

[14] = system: PPARg DBDmut IVT, anti-PPARg (DBD mutation: PPARg1 K132A/R137A, NR concentration 270 nM)
Summary of the method: as §1

[15] = system: PPARg homodimer (NR concentration 180 nM)
Summary of the method: as §1

[16] = system: PXR:RXRa (NR concentration 270 nM, RXRa partner concentration 90 nM)
Summary of the method: as §1

[17] = system: PXR homodimer (NR concentration 270 nM)
Summary of the method: as §1

[18] = system: RARa:RXR (NR concentration 270 nM, RXRa partner concentration 90 nM)
Summary of the method: as §1

[19] = system: RARa homodimer (NR concentration 270 nM)
Summary of the method: as §1

[20] = system: RARb:RXRa (NR concentration 270 nM, RXRa partner concentration 90 nM)
Summary of the method: as §1

| Sequence | PBM binding z-score [1] | PBM binding z-score [2] | PBM binding z-score [3] | PBM binding z-score [4] | PBM binding z-score [5] | PBM binding z-score [6] | PBM binding z-score [7] | PBM binding z-score [8] | PBM binding z-score [9] | PBM binding z-score [10] | PBM binding z-score [11] | PBM binding z-score [12] | PBM binding z-score [13] | PBM binding z-score [14] | PBM binding z-score [15] | PBM binding z-score [16] | PBM binding z-score [17] | PBM binding z-score [18] | PBM binding z-score [19] | PBM binding z-score [20] |
| --- | --- | --- | --- | --- | --- | --- | --- | --- | --- | --- | --- | --- | --- | --- | --- | --- | --- | --- | --- | --- |
| AGAACGAGGTTACCAAAGATCAGGGAAACGCTTG | 1.56 | 5.74 | -0.119 | 2.92 | -0.342 | 3.07 | 2.21 | 1.99 | 0.478 | 1.55 | 2.75 | 2.7 | 0.297 | 0.837 | 0.438 | 1.41 | -0.605 | 1.66 | -0.278 | 2.02 |
| CGAACTAGGTCAGAACAGGACGGTGAAGGATGAT | 0.947 | 0.319 | -0.295 | -0.0399 | -0.471 | 2.64 | 4.74 | 4.11 | 2.15 | 3.38 | 7.03 | 7.23 | 1.59 | 1.11 | 0.681 | 0.143 | -0.288 | 0.525 | 0.0623 | 2.55 |
| CGTCCAAGGTCAGCACGTCAGTGAAAGCGACGTG | 5.32 | 3.11 | -0.0642 | 2.37 | -0.16 | 4.23 | 2.38 | 2.91 | 0.448 | 1.36 | 2.18 | 2.13 | 0.0717 | 0.0669 | 1.85 | 2.31 | 0.247 | 3.39 | 0.134 | 4.89 |
| AGAATGAGGTTAAGATCAGGAAAACAGAATACAT | 2.16 | 1.98 | -0.0642 | 1.77 | -0.122 | 3.76 | 2.48 | 2.46 | 1.03 | 1.72 | 2.5 | 2.67 | 1.33 | 0.813 | 0.0242 | 1.08 | 0.189 | 1.93 | 0.732 | 1.9 |
| CGAACTAGGTCATTGACAGGACAGTGCATAGTAA | 4.46 | 3.18 | 0.766 | 2.04 | -0.0575 | 4.8 | 7.55 | 6.33 | 3.65 | 5.79 | 7.99 | 8.21 | 2.11 | 0.779 | 1.71 | 1.76 | 0.634 | 2.28 | 0.279 | 3.66 |
| GCTAGCTGGTCAGTAAAAGGTCACACACCGGTCG | 3.2 | 4.47 | 4.35 | 3.88 | 0.195 | 4.21 | 2.43 | 4.13 | 1.46 | 3.75 | 0.546 | 2.35 | 0.0238 | -0.213 | 5.71 | 5.04 | 0.209 | 6.16 | 2.36 | 4.23 |
| CCTGCTTGGTCAATGGTCAGCTAAAGCAGCTCGC | -0.266 | -0.183 | -0.536 | -0.566 | -0.491 | -0.243 | -0.553 | 0.82 | -0.904 | 0.17 | 0.434 | -0.107 | -1.05 | -0.884 | 0.138 | -0.296 | -0.881 | 0.00711 | -0.943 | 1.01 |
